In PubChem BioAssay (NCATS):
Inconclusive results are not listed.

Test: qHTS Assay for Lipid Storage Modulators (AID 1519)
Conditions: Drosophila S3 cells, BODIPY lipid droplet/cell ratio, laser cytometry; measured here: cell count channel max response; cells loaded with oleic acid
Method in brief: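 Cells seeded at 5,000 per well were treated with compounds over a concentration series and loaded with oleic acid (400 uM, as added). Lipid droplet fluorescence (488 nm excitation, 500-530 nm channel) was read by laser-scanning cytometry and normalized to 20 uM Triacsin C.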
`CCOC(=O)CCC(=O)O[C@H]1C(O[C@@H]2C(C)[C@H](O[C@H]3C[C@@](C)(OC)C(O)C(C)O3)C(C)C(=O)OC(CC)[C@@](C)(O)C(O)[C@H](C)C(=O)C(C)C[C@]2(C)O)OC(C)CC1N(C)C` (some centres undefined) showed a max response of 3.86%. Work on `C=C[C@](C)(O)CCC1C(=C)CCC2[C@@](C)(CO)CCC[C@@]12C` (some centres undefined) yielded a max response of -1.43%. Molecule `COC1(C)CCC2OC2(C)CCC2C1CC2(C)C` (centres undefined) has a max response of 6.3%. `CC(=O)OCCC(C)CCC=C(C)C` (centres undefined) showed a max response of 4.67%. Molecule `CC(CCC(=O)O)C1CCC2C3CC[C@@H]4CCCC[C@@]4(C)C3CC[C@@]12C` (some centres undefined) has a max response of 13.8%. For `CC1CC[C@@]23CCC4(C)[C@@]5(C)CCC6C(C)(C)C(O)CC[C@@]6(C)C5C=C[C@@]4(OC2=O)C3C1C` (some centres undefined), the max response was 9.51%. `CCCc1cc(OC)c2c(c1)OCO2` showed a max response of -8.72%. In the case of `C=C1C2CC[C@@]3(C)C(c4ccoc4)OC(=O)C[C@@]13OC1CC(=O)C(C)(C)C(C(O)C(=O)OC)[C@]12C` (some centres undefined), the max response is reported as 11.1%. `CC(=O)OC1CC2C(C)(C)C(O)CC(O)[C@@]2(C)C2CC[C@@]3(C)C(=CC(=O)OC3c3ccoc3)[C@]12C` (some centres undefined) gave a max response of -0.781%.

Same assay, conditions: Drosophila S3 cells, BODIPY lipid droplet/cell ratio, laser cytometry; measured here: lipid channel max response; cells loaded with oleic acid
For `COC(=O)CC1C(C)(C)C(OC(C)=O)[C@@]2(O)C=C3C4CC(=O)OC(c5ccoc5)[C@]4(C)CCC3[C@@]1(C)C2=O` (some centres undefined), the max response was 21.8%. In the case of `CC(=O)OCC(=O)C1CCC2C3CCC4=CC(=O)CC[C@@]4(C)C3CC[C@]12C` (some centres undefined), the max response is reported as 13.2%. Work on `CCCCCC1C(=O)CCC1CC(=O)O` (centres undefined) yielded a max response of 28.3%. For `CCC(/C=C/C(C)C1CCC2C3CCC4=CC(=O)CC[C@@]4(C)C3CC[C@@]12C)C(C)C` (some centres undefined), the max response was 16.6%. Molecule `CC(=O)OC1C[C@@]2(C)C(c3ccoc3)OC(=O)C3O[C@@]32[C@]2(C)C(OC(C)=O)CC3C(C)(C)C(OC(C)=O)CC(OC(C)=O)[C@@]3(C)C12` (some centres undefined) has a max response of -11%. For `Cc1cn(C2CCC(CO)O2)c(=O)[nH]c1=O` (centres undefined), the max response was 17.4%. In the case of `COc1c(O)cc2c(c1O)C1OC(CO)C(O)[C@H](O)[C@H]1OC2=O` (some centres undefined), the max response is reported as 14.2%. In the case of `COc1ccc2c(c1)OCC(Cc1ccc(OC)c(O)c1)C2=O` (centres undefined), the max response is reported as 13%. In the case of `CC(=O)OC1C=C[C@]2(C)C(CC(OC(C)=O)[C@@]3(C)C4=CC(=O)OC(c5ccoc5)[C@]4(C)CCC23)C1(C)C` (some centres undefined), the max response is reported as 1.1%. `CC1(C)C(=O)CC[C@@]2(C)C1CC(O)[C@@]1(C)C3=CC(=O)OC(c4ccoc4)[C@]3(C)CCC21` (some centres undefined) showed a max response of 28.4%. In the case of `C/C=C(\C)C(=O)OC1[C@@H]2C=C3C4CC(=O)OC(c5ccoc5)[C@]4(C)CCC3[C@@](C)(C2=O)C(C(O)C(=O)OC)C1(C)C` (some centres undefined), the max response is reported as 12.5%. Work on `COc1ccc(C2CC(=O)c3c(O)cc(O[C@H]4OC(COC5OC(C)C(O)C(O)[C@@H]5O)C(O)C(O)C4O)cc3O2)cc1O` (some centres undefined) yielded a max response of -1.01%. `CNc1ccccc1C(=O)N1CCc2c([nH]c3ccccc23)C1=O` gave a max response of 25.5%. `CON` gave a max response of 21.6%. In the case of `CC(=O)OC1CC(OC(C)=O)[C@]2(C)C(CC(=O)[C@]3(C)C2CC[C@@]2(C)C(c4ccoc4)OC(=O)C4O[C@@]423)C1(C)C` (some centres undefined), the max response is reported as 20.9%. With `Cc1ccc2c(c1)CC[C@H]1CC(=O)CC[C@@]21C` the max response was 1.9%. For `COc1ccc(-c2cc(=O)c3c(O)cc(O[C@@H]4OC(COC5OC(C)C(O)C(O)[C@@H]5O)C(O)C(O)C4O)cc3o2)cc1` (some centres undefined), the max response was 1.77%. Work on `CCN(CC)Cc1ccc(Nc2ccnc3cc(Cl)ccc23)cc1O` yielded a max response of 21.7%. In the case of `CCN1CCN(C(=O)NC(C(=O)NC2C(=O)N3C2SC(C)(C)C3C(=O)O)c2ccccc2)C(=O)C1=O` (centres undefined), the max response is reported as 0.752%. Work on `COc1ccc2c(c1)[C@]1(C)CCC(=O)C[C@H]1CC2` yielded a max response of 6.33%. Molecule `CCCCCC(=O)Cc1cc(O)cc(O)c1C(=O)Oc1cc(CC(=O)CCCCC)c(C(=O)O)c(OC)c1` has a max response of 16.1%. With `COc1c(OC)c2occc2c2oc(=O)ccc12` the max response was 12.4%. With `CCCCC(=O)Oc1ccccc1C(=O)O` the max response was 5.3%. `CC1(O)CC2C(CC1O)C2(C)C` (centres undefined) gave a max response of -2.1%. Work on `Nc1nc2c(nc(Sc3ccc(Cl)cc3)n2C2OC(CO)C(O)C2O)c(=O)[nH]1` (centres undefined) yielded a max response of 19.6%. With `COc1ccc(C2CC(=O)c3c(O)cc(O)cc3O2)cc1O` (centres undefined) the max response was 6.13%. `C=C(C)C1CC=C(CO)CC1` (centres undefined) gave a max response of 1.38%. Work on `O=C1CC(c2ccc(O)c(O)c2)Oc2cc(O)cc(O)c21` (centres undefined) yielded a max response of 9.21%. Molecule `COc1ccc(/C=C/C(=O)c2ccc(O)cc2O)cc1OC` has a max response of -18.6%. For `COC(=O)CC1C(C)(C)C(=O)C2CC3=C4CC(=O)OC(c5ccoc5)[C@]4(C)CCC3[C@@]1(C)C2=O` (some centres undefined), the max response was 18%. In the case of `C/C=C1\C2C=C(C)C[C@@]1(N)c1ccc(=O)[nH]c1C2`, the max response is reported as 26.4%. Molecule `CCOC(=O)CCC(=O)O[C@H]1C(O[C@@H]2C(C)[C@H](O[C@H]3C[C@@](C)(OC)C(O)C(C)O3)C(C)C(=O)OC(CC)[C@@](C)(O)C(O)[C@H](C)C(=O)C(C)C[C@]2(C)O)OC(C)CC1N(C)C` (some centres undefined) has a max response of 3.45%. `C=C[C@](C)(O)CCC1C(=C)CCC2[C@@](C)(CO)CCC[C@@]12C` (some centres undefined) showed a max response of 3.55%. For `COC1(C)CCC2OC2(C)CCC2C1CC2(C)C` (centres undefined), the max response was 11.9%. In the case of `CC(=O)OCCC(C)CCC=C(C)C` (centres undefined), the max response is reported as 12.4%. `CC(CCC(=O)O)C1CCC2C3CC[C@@H]4CCCC[C@@]4(C)C3CC[C@@]12C` (some centres undefined) gave a max response of 19%. For `CC1CC[C@@]23CCC4(C)[C@@]5(C)CCC6C(C)(C)C(O)CC[C@@]6(C)C5C=C[C@@]4(OC2=O)C3C1C` (some centres undefined), the max response was 12.3%. Molecule `CCCc1cc(OC)c2c(c1)OCO2` has a max response of 1.71%. With `C=C1C2CC[C@@]3(C)C(c4ccoc4)OC(=O)C[C@@]13OC1CC(=O)C(C)(C)C(C(O)C(=O)OC)[C@]12C` (some centres undefined) the max response was 18.5%. In the case of `CC(=O)OC1CC2C(C)(C)C(O)CC(O)[C@@]2(C)C2CC[C@@]3(C)C(=CC(=O)OC3c3ccoc3)[C@]12C` (some centres undefined), the max response is reported as 3.91%.
